CYP2C19 activ: cytochrome P450 2C19 (human) activation; P33261; recombinant CYP2C19, luciferin-H EGE luminescence; hits give high values; 0 = fully inhibited enzyme, 1 = untreated enzyme; activation factor at 5 µM; 96,000 tested, under 10 active; AID 1025;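 active = activation factor of at least 2 at 5 µM in the primary screen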;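 also: 0 = wells with 2.5 mM tranylcypromine and 1 = vehicle-only wells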
Target sequence (P33261 whole entry, looked up): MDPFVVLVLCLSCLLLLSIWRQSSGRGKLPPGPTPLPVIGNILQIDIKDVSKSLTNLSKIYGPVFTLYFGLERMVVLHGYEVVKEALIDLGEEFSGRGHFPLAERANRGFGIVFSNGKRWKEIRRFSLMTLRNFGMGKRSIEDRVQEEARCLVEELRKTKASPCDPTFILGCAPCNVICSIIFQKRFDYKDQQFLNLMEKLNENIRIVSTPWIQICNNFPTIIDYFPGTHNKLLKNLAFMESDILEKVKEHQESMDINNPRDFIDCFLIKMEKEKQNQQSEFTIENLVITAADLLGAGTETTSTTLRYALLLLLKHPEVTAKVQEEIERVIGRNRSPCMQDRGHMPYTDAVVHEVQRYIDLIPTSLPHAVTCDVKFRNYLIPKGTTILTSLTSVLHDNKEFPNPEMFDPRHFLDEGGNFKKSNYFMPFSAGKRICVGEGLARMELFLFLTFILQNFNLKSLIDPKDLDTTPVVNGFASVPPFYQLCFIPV
F-actin modifier: modifiers of cytoskeleton assembly; 91,000 tested, 0.18% active; AID 836; HUVEC TNFa F-actin phalloidin imaging, high content; inhibition, % at 2 µM;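 active = inhibition above the batch mean plus 3 SD and confirmed as a hit by visual image inspection, cut at about 30% in these data, passing the limit was not always enough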
CYP2C9 act: CYP2C9 (human) activation. AID 1024. P11712. activation factor at 5 µM. recombinant CYP2C9, luciferin-H conversion, luminescence; hits give high values; factor 1 = untreated enzyme, 0 = blocked. 96,000 tested, 1.4% active;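 active = activation factor of 2 or more for CYP2C9 at a 5 µM dose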;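 also: 0 = sulfaphenazole-blocked wells and 1 = vehicle-only wells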
E-sel TNF inh: TNF alpha driven E-selectin expression inhibition. HUVEC TNFa-induced E-selectin immunofluorescence, high content. inhibition, % at 2 µM. 120,000 tested, 0.71% active;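 active = inhibition above the batch mean plus 3 SD, and confirmed as a hit on visual image review, cut at about 43% in these data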;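 also: 0% = TNF-stimulated DMSO wells and 100% = unstimulated control wells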
CYP2C19 inh: blocks human cytochrome P450 2C19. P33261. CYP2C19 Supersomes, luciferin-H EGE luminescence, 30 min. inhibition, % at 5 µM. 96,000 tested, 21% active. AID 778;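 active = CYP2C19 inhibition above a set limit at 5 µM in the primary screen, cut at about 50% in these data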;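 also: plate controls were negative control wells for no effect and 2.5 mM tranylcypromine positive control for full effect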
CYP2C9 inh: human CYP2C9 inhibition | CYP2C9 Supersomes, luciferin-H conversion, luminescence | inhibition, % at 5 µM | 96,000 tested, 20% active | AID 777;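 active = blocking of liver enzyme CYP2C9 beyond about 50% at 5 µM, limit read from the data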
* marks the source's active call; other numbers are inactive results; . = no result given. The list is not random: actives were taken first. Their share in the collection is about 22%.

SMILES | CYP2C19 activ | F-actin modifier | CYP2C9 act | E-sel TNF inh | CYP2C19 inh | CYP2C9 inh
O=C(NC1CCCCC1)C(c1cccs1)N(Cc1cccs1)C(=O)c1ccco1 (configuration not stated) | 0.4 | 43 | 0.5 | 36 | 55* | 53*
C=CCOc1ccccc1CNCc1cccnc1 | 0.5 | 0 | 0.7 | 0 | 48 | 34
CCOC(=O)c1c(-c2ccc(C)o2)csc1NC(=S)NC(=O)N(C)C | 0.8 | -3 | 0.5 | -38 | 18 | 53*
CCN(CCO)C(=O)CC(c1ccccc1)c1cc(Br)ccc1O (configuration not stated) | . | 7 | . | 4 | . | .
Cc1ccc(S(=O)(=O)N2CCCC2C(=O)Nc2cc(C)on2)cc1 (configuration not stated) | 1 | -1 | 1.4 | . | 2 | -39
CCC(CO)Nc1nc(CN2CCCCC2)nc2scc(-c3ccccc3)c12 (configuration not stated) | . | . | . | -7 | . | .
CCc1nnc(NC(=O)CSc2nnc(C)n2CC2CCCO2)s1 (configuration not stated) | 1.2 | 10 | 1.1 | -3 | -19 | -8
CCN(CC)CC(C(=O)N(CC)CC)P(=O)(c1ccccc1)c1ccccc1 (configuration not stated) | 1.1 | -13 | 1.1 | 30 | -10 | -6
O=S(=O)(c1ccc(Cl)cc1)N1CCC(O)(c2cccnc2)CC1 | 0.4 | 1 | 1.8 | -27 | 57* | -77
CCCS(=O)(=O)N1CCN(Cc2ccccc2OCC)CC1 | 0.2 | . | 1 | . | 75* | 4
OCCN1CCN(C(=S)c2ccc(Br)cc2)CC1 | 0.6 | 32 | 0.9 | -15 | 40 | 8
O=C(CSc1nnc(COc2ccccc2)n1Cc1ccco1)c1ccc(F)cc1 | 0.9 | -45 | 0.8 | 50 | 7 | 25
CC(C)(C)c1ccc(OCCn2ccccc2=O)cc1 | 0.3 | -18 | 0.6 | . | 70* | 40
Cc1sc2ncnc(OCC(=O)N3CCN(S(=O)(=O)c4ccc(Cl)cc4)CC3)c2c1C | 0.3 | 3 | 0.2 | -4 | 75* | 83*
COC(=O)c1nn(-c2ccccc2)c(Cl)c1/C=N/OCc1ccc(Cl)cc1Cl | 0.7 | 1 | 0.3 | 2 | 29 | 67*
O=C(CS(=O)c1cccc(C(F)(F)F)c1)Nc1ccccc1Cl (configuration not stated) | 0.5 | -1 | 3.3* | 24 | 55* | -231
COc1ccc(CCNC(=O)CSc2ccc3ccccc3c2)cc1OC | . | . | . | 16 | . | .
CCOC(=O)c1sc(C)c2c(=O)n(CCc3ccccc3)nnc12 | 1.1 | -9 | 1 | -11 | -8 | -1
CCN(CC)S(=O)(=O)c1cccc2nsnc12 | 1 | -14 | 1.2 | -18 | 1 | -21
O=C(NC1CCCCC1)C(c1ccccc1F)N(Cc1ccco1)C(=O)Cn1nnc2ccccc21 (configuration not stated) | 0.9 | -18 | 1.1 | -19 | 8 | -6
Cc1ccc(C(=O)NNC(=S)NC(=O)c2ccc(Cl)cc2Cl)cc1 | 1 | 4 | 0.5 | -19 | 4 | 49
O=C(NNC(=O)c1ccccc1-n1cccc1)c1ccc(Cl)c(Cl)c1 | 0.5 | 13 | 1.5 | 4 | 50* | -49
CC(C)CNC(=O)c1cccc(NC(=O)C2CCCO2)c1 (configuration not stated) | 1 | -2 | 0.9 | 1 | 2 | 14
C=CCn1c(-c2csc(-c3ccc(Cl)cc3)n2)n[nH]c1=S | 0.2 | -12 | 0.9 | 4 | 81* | 8
Cc1oc2c(c1C(=O)Nc1cccc3ccccc13)CCCC2 | 0.2 | 30 | 0.2 | -3 | 85* | 81*
SMILES | CYP2C19 activ | F-actin modifier | CYP2C9 act | E-sel TNF inh | CYP2C19 inh | CYP2C9 inh
CC(Oc1ccc(C(C)(C)C)cc1)c1ccnc2nc(/N=C/N(C)C)nn12 (configuration not stated) | 0.9 | 3 | 0.9 | -36 | 6 | 13
CN1C(=O)C2(C(C#N)=C(N)Oc3n[nH]c(-c4ccc(Cl)cc4)c32)c2ccccc21 (configuration not stated) | 0.7 | 15 | 0.7 | 30 | 29 | 30
COc1cc(Cn2ccnc2)c(OC)cc1Cn1ccnc1 | 0.2 | 71 | 0.3 | . | 78* | 73*
O=C(Oc1ccc(Cl)cc1)c1ccc(N2CCOCC2)c([N+](=O)[O-])c1 | . | . | . | 9 | . | .
O=C(OC(C(=O)NCc1cccs1)c1ccccc1Cl)c1ccco1 (configuration not stated) | 0.1 | 14 | 0.1 | . | 88* | 91*
O=C(CSc1nnc(-c2ccccc2)n1C1CCCCC1)N1CCCC1 | 0.9 | 10 | 0.9 | -22 | 14 | 14
Cc1cc(Nc2ccccc2)n(C(=O)c2ccccc2)n1 | 1.1 | . | 0.8 | 1 | -7 | 24
Fc1cccc(-c2cc3nc4c(c(N5CCOCC5)n3n2)CCCC4)c1 | 0.4 | . | 0.1 | -1 | 63* | 94*
Cn1c(/C(C#N)=C(\O)c2ccc(S(=O)(=O)N3CCCCC3)cc2)nc2ccccc21 | 0.9 | -4 | 0.6 | . | 8 | 45
COC(C(=O)Nc1ccc(S(=O)(=O)Nc2ccc(F)cc2)cc1)c1ccccc1 (configuration not stated) | . | . | . | -4 | . | .
COc1ccc(C=O)cc1COc1c(F)c(F)cc(F)c1F | 0.4 | 7 | 0.6 | 1 | 60* | 44
Cc1ccc(C(=O)CSc2nnc(CNc3ccc(F)cc3)o2)cc1 | . | . | . | 4 | . | .
CC(=O)Nc1ccc(S(=O)(=O)NCCc2ccc(F)cc2)cc1 | 0.4 | 21 | 0.6 | . | 58* | 37
Cc1nc(-c2coc3cc(O)c(C)cc3c2=O)cs1 | 0.3 | 5 | 1 | 36 | 68* | 4
Cc1cccc2sc(NC(=O)C3c4ccccc4Oc4ccccc43)nc12 | 0.7 | 2 | 0.2 | -1 | 31 | 80*
Cc1noc(C)c1C(=O)N1CCC(Cc2ccccc2)CC1 | 0 | . | 0.3 | . | 99* | 73*
COc1ccc(OC)c(S(=O)(=O)N(C)CC(=O)N2CCN(c3ccc(F)cc3)CC2)c1 | 0.8 | -4 | 0.5 | -3 | 20 | 47
CC(C)n1cc(C(=O)c2cc(Br)ccc2O)cc(C#N)c1=O | 0 | 18 | 0.1 | 12 | 98* | 88*
Cc1cc2c(cc1C)CSC(c1ccc3ccccc3c1O)SC2 | 0.5 | 12 | 0.1 | 13 | 53* | 92*
Cc1nc(NCc2ccccn2)c2ccccc2n1 | 1 | -7 | 1 | 0 | 0 | -4
CCCCCOc1ccc(CSC(=N)N)cc1[N+](=O)[O-] | 0.6 | -61 | 0.7 | 19 | 37 | 30
COCC(C)NC(=O)c1cc(-c2ccc(O)cc2)on1 (configuration not stated) | 0.9 | 4 | 2.4* | . | 11 | -138
O=C(COC(=O)c1cc(-c2ccco2)nc2ccccc12)NCc1ccccc1 | 0.7 | -10 | 0.4 | 8 | 33 | 61*
COc1ccc(Nc2nnc(-c3ccc(N4CCOCC4)c([N+](=O)[O-])c3)c3ccccc23)cc1 | 0.8 | -7 | 0.5 | -28 | 17 | 53*
N#Cc1cccc(Cn2nnc(-c3ccccc3)n2)c1 | 0.3 | 4 | 0.6 | -18 | 69* | 37
Cc1cccc(C)c1NS(=O)(=O)c1ccc(F)cc1 | 0 | 20 | 0.3 | . | 99* | 75*
COc1ccc(NC(=O)CSc2nnc(-c3cccs3)n2C)cc1OC | 1.1 | . | 1.1 | -7 | -9 | -5
CC(=O)Nc1cc(S(=O)(=O)Nc2ccccc2)c(C)cc1C | 0.8 | -4 | 1.1 | 0 | 21 | -8

High-throughput results: PubChem BioAssay, several laboratories
